Vaccinia Venus = inhibitors of vaccinia virus (Venus reporter) | Vaccinia virus Venus reporter expression, fluorescence | Potency, µM (highest dose often 36.5 µM), most hits filed as inhibitors | 330,000 compounds, 0.46% hits; calls by dose curve; tested in A549 cells; further: nearly all actives have a fitted effect of over 30% in size
HCV inhibitor = inhibitors of hepatitis C virus infection | Huh7.5.1 HCVcc-Cre infection, luciferase reporter, 44 h | Potency, µM (highest dose often 41.8 µM), hits mostly inhibitors | 340,000 compounds, 3.4% hits | AID 651820; active means well fitted inhibition curve with a large enough effect; inconclusive means small, poorly fitted or top-dose-only effect, or another doubt; inactive means no such curve, though single readings can be large or run the other way
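Seed cells (1,000/well) for 4 h; treat with compound and infect with HCVcc-Cre, moi about 0.5. Incubate 44 h, then detect luciferase activity.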
VACV mCherry inh = inhibitors of vaccinia virus infection (mCherry reporter signal); AID 720579; Vaccinia virus mCherry reporter infection, fluorescence; Potency, µM (titrated, usually from 36.5 µM), hits mostly inhibitors; 310,000 compounds, 0.63% hits; calls by dose curve; tested in A549 cells; further: nearly all actives have a fitted effect of over 35% in size
Lassa entry inh = Lassa virus entry inhibition | Lassa virus pseudotype entry inhibition, cell reporter | Potency, µM (highest dose often 37.9 µM), hits mostly inhibitors | 300,000 compounds, 1.2% hits; calls by dose curve; tested in HEK293 cells; further: nearly all actives have a fitted effect of over 50% in size
HCMV antiviral = human cytomegalovirus inhibition; HFF cells, HCMV-luciferase reporter, 72 h; active compounds read low; activity change, negative = inhibition, % at 57.5 µM; 410,000 compounds, 4.5% hits; AID 1259415; in the data active means activity change below about -60%; inconclusive means no clear call, values can overlap the other calls; inactive means above about -39%
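After 16 h attachment at 37C, HFF cells received test compound and HCMV-luciferase (1 PFU/cell); reporter luminescence read 72 h later, data normalized against buffer-only and known inhibitor Salinomycin.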
MARV entry inh = inhibitors of Marburg virus binding or cell entry; Marburg virus pseudotyped entry inhibition, cell reporter; Potency, µM (top dose mostly 37.8 µM), hits mostly inhibitors; 300,000 compounds, 1.8% hits; AID 540276; calls by dose curve; tested in HEK293 cells
Each line names hits and unclear results; the compound was inactive in the other large screens. An excerpt weighted towards active compounds, which were near 7.8% of everything screened.

Cc1ccc(NC2=C(NCCO)C(=O)c3ccccc3C2=O)cc1	VACV mCherry inh inconclusive, Lassa entry inh inconclusive, MARV entry inh inconclusive
Cc1ccc(N(C(=O)CNC(=O)c2ccco2)C(C(=O)NCC2CCCO2)c2ccccc2)cc1C (stereo not given)	HCMV antiviral -67 (no result: Lassa entry inh)
CCOc1ccc(N(C(=O)CNC(=O)c2ccco2)C(C(=O)NC2CCCC2)c2ccncc2)cc1 (stereo not given)	none
CC(=O)C1=C(C)N(Cc2ccccc2)C(=O)NC1c1cccc(C(F)(F)F)c1 (stereo not given)	none (no result: Vaccinia Venus, HCV inhibitor, VACV mCherry inh, Lassa entry inh, HCMV antiviral)
Cc1cc(C)c(NC(=O)Cn2nc(-c3ccncc3)ccc2=O)c(C)c1	HCMV antiviral inconclusive (no result: HCV inhibitor, MARV entry inh)
CCCCc1nn2c(=O)cc(COC(=O)c3ccccc3NC(=O)C3CCCCC3)nc2s1	none (no result: HCV inhibitor, MARV entry inh)
Cc1[nH]c2ccccc2c1SCC(=O)NC1CCCCC1	HCV inhibitor inconclusive, HCMV antiviral -64.3 (no result: Lassa entry inh, MARV entry inh)
Cc1nn(Cc2ccc(Cl)cc2)c(C)c1NC(=O)CSc1nc2c(c(C(F)(F)F)n1)CCc1ccccc1-2	MARV entry inh 11.6µM (no result: HCV inhibitor)
COc1ccc2c(Cn3cnc4cc([N+](=O)[O-])ccc4c3=O)cc(=O)oc2c1	Lassa entry inh inconclusive, MARV entry inh 4.5µM (no result: HCMV antiviral)
Cc1ccc(CNC(=O)c2ccc3c(c2)nc(C)n3-c2cccc(F)c2)cc1	HCMV antiviral -76.6 (no result: HCV inhibitor, MARV entry inh)
CCOc1ccccc1N(C(=O)CNC(=O)c1ccco1)C(C(=O)NC1CCCC1)c1ccncc1 (stereo not given)	HCMV antiviral -61
COc1ccc(S(=O)(=O)n2nc(C)c(S(=O)(=O)N3CCCCCC3)c2C)cc1C	none (no result: HCV inhibitor, MARV entry inh)
COc1ccc(S[C@]2(c3nc(C)no3)CC(=O)N(c3ccc(OC)cc3)[C@@H]2c2ccc(OC)cc2)cc1	none (no result: Vaccinia Venus, HCV inhibitor, VACV mCherry inh, Lassa entry inh, MARV entry inh)
CSc1ccccc1NC(=O)COC(=O)CCc1ccccc1	HCMV antiviral -62
Cc1ccc(S(=O)(=O)N(CC(O)CN2C(=O)NC(C)(C)C2=O)c2cccc(C)c2)cc1 (stereo not given)	none
COc1ccc(CN2Cc3ccccc3OC(c3ccccc3OC)C2)cc1O (stereo not given)	none (no result: HCV inhibitor, Lassa entry inh, HCMV antiviral, MARV entry inh)
CN(c1ccccc1)S(=O)(=O)c1cccc(C(=O)Nc2nccs2)c1	HCMV antiviral inconclusive (no result: Lassa entry inh, MARV entry inh)
Cc1ccc(N(CC(O)Cn2c3ccccc3c3ccccc32)S(C)(=O)=O)c(C)c1 (stereo not given)	HCMV antiviral -100.9, MARV entry inh 16.4µM (no result: Vaccinia Venus, VACV mCherry inh)
Cc1ccc(S(=O)(=O)N2CCN(C(=O)CCN3C(=O)c4ccccc4C3=O)CC2)cc1C	HCMV antiviral -62, MARV entry inh inconclusive
CCOc1cccc(C(=O)NC(=S)Nc2ccc(N3CCCC3)cc2)c1	none (no result: VACV mCherry inh)
CN1CCN(c2ccc(NC(=S)NC(=O)c3cccc4ccccc34)cc2)CC1	HCV inhibitor 11.2µM (no result: Vaccinia Venus, VACV mCherry inh, Lassa entry inh, MARV entry inh)
Cc1ccc(S(=O)(=O)N2CCOCC2)cc1C(=O)Nc1ccncc1	none (no result: Vaccinia Venus, VACV mCherry inh, Lassa entry inh, MARV entry inh)
O=C(O)c1ccc(N=NNc2cccc([N+](=O)[O-])c2)cc1	VACV mCherry inh inconclusive, Lassa entry inh inconclusive, MARV entry inh inconclusive
Fc1ccccc1CNc1ncnc2sccc12	HCV inhibitor 2.2µM, MARV entry inh inconclusive
NC(=O)C(c1ccc(Br)cc1)c1ccc(C(=O)c2ccccc2)cc1 (stereo not given)	HCV inhibitor 10µM, VACV mCherry inh inconclusive, Lassa entry inh inconclusive, MARV entry inh inconclusive
Cc1ccc(-n2nnnc2Sc2ccc(S(=O)(=O)NCCN(C)C)cc2[N+](=O)[O-])cc1	Vaccinia Venus 11.2µM, HCV inhibitor 10µM, VACV mCherry inh inconclusive, Lassa entry inh inconclusive, HCMV antiviral -100.0, MARV entry inh 9.2µM
COc1ccc(CNn2c(C)nc3ccccc3c2=O)cc1	VACV mCherry inh inconclusive, MARV entry inh inconclusive
CC(C)(C)C1CCc2c(sc(N)c2C(N)=O)C1 (stereo not given)	MARV entry inh inconclusive (no result: HCMV antiviral)
COc1ccccc1C(=O)Nc1ccc2c(c1)nc1n2CCN(Cc2ccccc2)C1	HCV inhibitor inconclusive, Lassa entry inh inconclusive, HCMV antiviral -68.1, MARV entry inh inconclusive
Cc1cc(NC(=O)C2CCN(S(=O)(=O)c3ccc(Br)s3)CC2)ccc1Br	none (no result: HCV inhibitor)
Cc1nc(NC(=O)/C=C/c2ccccc2)n[nH]1	HCV inhibitor inconclusive, Lassa entry inh inconclusive, HCMV antiviral -96, MARV entry inh inconclusive
CC(CCl)OC(C)CCl (stereo not given)	HCMV antiviral -73.8 (no result: Lassa entry inh, MARV entry inh)
CC(C)C(CCNCc1ccccn1)c1ccc(Cl)cc1 (stereo not given)	HCV inhibitor inconclusive, HCMV antiviral inconclusive, MARV entry inh inconclusive

Source: PubChem (National Center for Advancing Translational Sciences (NCATS))
